Structures are written as SMILES. The whole screen tested about 85,000 compounds, of which about 5,100 (6%) were called active.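 How the source made its calls: active means viability at or below 40%; inactive means viability above 40%.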 For the sample, actives were picked, then their nearest neighbours and some compounds at random.

Viability data for 63 compounds are collected here from PubChem BioAssay AID598 (SRMLSC, 2007).

The nature of the assay: proliferation blockers of H69AR lung cancer cells, primary screen, cell-based, human, 86K library (AID 598).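 Further: multidrug resistant small cell line overexpressing MRP-1 efflux transporter; 100% = mean luminescence of untreated control wells.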 Conditions: H69AR lung tumor viability, ATP luminescence, 72 h; at 10 µM; hits give low values.
Consider `Cc1ccc(S(=O)(=O)Oc2ccc(/C=N/NC(=O)c3c(Cl)cnn3C)cc2)cc1`, for which the viability is 79.2% (inactive). Take `c1ccc(-c2nc(NCc3ccco3)c3ccccc3n2)cc1`: the viability was 87.9% (inactive). For `COc1ccc(N2CCN(CCNC(=O)CCN3C(=O)COc4ccccc43)CC2)cc1`, the viability is 86.1% (inactive). As for `N#CC1=C(SCc2ccc(C#N)cc2)N=C(N)C(c2nc(-c3ccccc3)cs2)C12CCCCC2` (stereo not drawn), the figure is 56.8% (inactive); as for `CCC(c1nnnn1Cc1ccco1)N(CCc1ccccc1)Cc1cc2ccc(OC)cc2[nH]c1=O` (stereo not drawn), 23.2% (active). For `CCC1CCCCN1CCCNC(=O)C1CCC(Cn2c(=O)[nH]c3ccccc3c2=O)CC1` (stereo not drawn), the viability is 77.4% (inactive).

With `COc1ccc(-n2ncc3c(N4CCCc5ccccc54)ncnc32)cc1`, the viability is 100% (inactive).

As for `O=C(N/N=C/C=C/c1ccccc1)C1CC1(c1ccccc1)c1ccccc1` (stereo not drawn), the viability was 98.1% (inactive).

Take `CN1CCN(c2nc3c(c(=O)[nH]c(=O)n3C)n2Cc2cccc3ccccc23)CC1`: the viability is 71.9% (inactive). Consider `CC(N=Cc1nc(-c2ccccc2)oc1O)c1ccccc1` (stereo not drawn), for which the viability was 94.3% (inactive). As for `Cc1nnc(SCC(=O)NCc2cccs2)[nH]c1=O`, the viability is 91.8% (inactive). With `CC1=CC(C)(C)NC(=S)N1c1ccccc1`, the viability is 98.5% (inactive). As for `O=C(NCCCn1ccnc1)Nc1ccc(Cl)cc1Cl`, the viability was 93.2% (inactive). As for `CC(C)Cn1cnc2c1c(=O)n(CC(O)c1ccccc1)c(=O)n2CC(C)C` (stereo not drawn), the figure is 28% (active); as for `Cc1ccc2cc(C#N)c(SCC(=O)NCC3CCCO3)nc2c1C` (stereo not drawn), 91.2% (inactive). In the case of `CCN(CC)CCCNC(=O)CCc1ccccc1`, the viability was 97.4% (inactive). Turning to `COc1ccccc1NC(=O)CC(NCCN(C)C)C(=O)O` (stereo not drawn), the viability is 99.1% (inactive). In the case of `O=C(CC12CC3CC(CC(C3)C1)C2)Nc1ccc2c(c1)COC2=O`, the viability is 90.9% (inactive). In the case of `O=C(CCCn1c(SCC(=O)c2ccc(F)cc2)nc2ccccc2c1=O)NCc1ccco1`, the viability is 58.2% (inactive). With `CCc1cccc(C)c1N(C(=O)Cn1c(CO)nc2ccccc21)C(C)COC` (stereo not drawn), the viability is 71% (inactive). Take `CCOc1ccccc1C(=O)NCCCn1ccnc1`: the viability is 98.9% (inactive). As to `CC1(C)NC(=O)N(CCCCSc2ccc(Cl)cc2)C1=O`, the viability was 79% (inactive). Take `O=C(NCc1cccnc1)Nc1ccccc1F`: the viability was 98.8% (inactive).

Consider `COc1cc(C(=O)OC(C)C(=O)NCC2CCCCC2)cc(NC(=O)c2ccco2)c1OC` (stereo not drawn), for which the viability was 13.1% (active). Then `CC(C)OC(=O)c1c(NC(=O)c2ccco2)sc2c1CCCC2`, with 109% (inactive). As for `COc1ccccc1N=C(C)C1=C(O)COC1=O`, the figure is 92.4% (inactive); as for `O=C(COC(=O)c1n[nH]c2ccccc12)NCc1ccccc1`, 96.7% (inactive). Consider `CCOC(=O)c1c(C)oc2cc(Br)c(OCC(N)=O)cc12`, for which the viability is 80.2% (inactive). `COC(=O)CNC(=O)c1ccccc1F`: the viability is 85.2% (inactive).

Consider `Cc1ccc(OCC(O)CN2CCN(CC(O)COc3ccc(C)cc3Cl)CC2)c(Cl)c1` (stereo not drawn), for which the viability is 1.96% (active). Turning to `COC(=O)CSc1nc(C)c2ccc(OC)cc2n1`, the viability was 86.5% (inactive). As for `Cc1cc(C(=O)Nc2c(C)n(C)n(-c3ccccc3)c2=O)cs1`, the figure is 110% (inactive); as for `COc1ccc(Br)cc1/C=N/n1c(C)nnc1C`, 28.1% (active); as for `CCOC(=O)c1cnc(SCC(=O)NCc2ccco2)nc1N`, 91.3% (inactive).

For the compound `COC(=O)c1ccccc1NC(=O)CSc1nnnn1C`, the viability was 95.3% (inactive).

As to `Cc1[nH]n(-c2ccc([N+](=O)[O-])cc2)c(=O)c1C=NCCN1CCN(C(=O)c2ccccc2F)CC1`, the viability was 39.4% (active). Turning to `Cc1cccc(NC(=O)Nc2cccc(Oc3c(F)c(F)c(F)c(F)c3F)c2)c1`, the viability was 8.13% (active). As for `Cc1nc2ccc(C(=O)N3CCN(c4ccccc4)CC3)cc2s1`, the figure is 91.5% (inactive); as for `CC(=O)Nc1ccc(NC(=O)CSCc2cnn(-c3ccccc3)c2-n2cccc2)cc1`, 87.6% (inactive). For `CC(=O)c1ccc(OCCN2CCOCC2)cc1`, the viability was 85.9% (inactive). Then `Cn1c(=O)c2cn(-c3cccc4ccccc34)cc2n(C)c1=O`, with 47.3% (inactive); and `Cc1cccc(C(=O)N2CCCN(C(=O)c3cccc(C)c3)CC2)c1`, with 94.6% (inactive). In the case of `COc1ccc(C)cc1S(=O)(=O)Nc1cccc(Cl)c1Cl`, the viability was 97.3% (inactive). With `O=C(NCc1ccccc1)[C@@H]1CSC2c3ccccc3C(=O)N21` (stereo partly drawn), the viability is 78.5% (inactive). In the case of `CC(C)C(=O)N1c2ccccc2NC2=C(C(=O)CCC2)C1c1ccc(N(C)C)cc1` (stereo not drawn), the viability is 74.9% (inactive).

Regarding `c1ccc(Nc2nc(-c3ccncc3)cs2)nc1`, the viability is 86.7% (inactive). Regarding `CCC(C(=O)NC1CCCC1)N(C(=O)c1snc(C(N)=O)c1N)c1ccc2c(c1)OCCO2` (stereo not drawn), the viability was 33.1% (active). As to `Cc1ccccc1OCCC(=O)Nc1c(C)n(C)n(-c2ccccc2)c1=O`, the viability was 91% (inactive). `O=C1C2N=NN(CC(=O)N3N=C(c4cccc5ccccc45)CC3c3ccccc3)C2C(=O)N1c1ccccc1` (stereo not drawn): the viability is 70.5% (inactive). As for `O=C(Nc1ccc(-c2nnc(-c3ccccc3)o2)cc1)C1CCCO1` (stereo not drawn), the viability is 86% (inactive). For the compound `Cc1cccc(OCCCC(=O)Nc2ccc(S(=O)(=O)N3CCCC3)cc2)c1`, the viability is 89.2% (inactive). Consider `CC1Cc2ccccc2N1C(=O)CSc1nnc(-c2ccc(S(=O)(=O)N3CCCCC3)cc2)o1` (stereo not drawn), for which the viability is 29.4% (active). Take `COc1ccc(-n2nnnc2SCc2nc(N)nc(N3CCOCC3)n2)cc1`: the viability is 94.2% (inactive). With `Cc1nnc(SCc2nc3ccccc3nc2C)s1`, the viability was 97.2% (inactive). Then `Cn1c(=O)c2c(ncn2CC(=O)N2CCN(c3ccccc3)CC2)n(C)c1=O`, with 105% (inactive); and `O=C(N/N=C\c1cccc(Br)c1)c1ccccc1-n1cccc1`, with 93.7% (inactive).

Turning to `Cn1c(=O)c2c(SCC(=O)N3CCOCC3)nc(C3CC3)nc2n(C)c1=O`, the viability was 81.8% (inactive).

As to `COc1ccc(-c2nnc(SCC(=O)c3ccco3)n2-c2ccccc2)cc1`, the viability was 91.9% (inactive). On to `CCN(CC)S(=O)(=O)c1cccc(C(=O)Nc2ccccc2)c1`, for which the viability is 38.5% (active). Take `O=C(c1ccc(Cl)c(Cl)c1)N1CCCC1`: the viability is 95.3% (inactive). For `O=C(COc1ccc(S(=O)(=O)NCc2ccccc2)cc1)N1CCOCC1`, the viability was 97.4% (inactive).

On to `CCOC(=O)N1CC=C2C(C#N)=C(N)C(C#N)(C#N)[C@H](c3cccs3)[C@H]2C1`, for which the viability is 61.6% (inactive).

In the case of `CCOc1cc(N2CCOCC2)c(OCC)cc1NC(=O)COc1cccc2cccnc12`, the viability was 21.9% (active).

One may read the viability as a read-out of living cells in per cent, often relative to untreated cells.
